# Results taken from publication PMC4336329 (PLoS ONE, 2015).
# Hit rate of the full screen: of about 310,000 compounds, about 14,000 (4.5%) showed an effect of 50% or more. The effect is printed as a negative number. The sample holds strong results, similar compounds and a random draw of the others, so the mix is not that of the screen.
# Biological target: human ether-à-go-go-related gene (hERG) potassium channel (human, UniProt Q12809)
# Assay: primary screen, population patch clamp on CHO cells stably expressing hERG; higher = less effect of the substance
# 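Note: peak tail current of the secondary pulse compared with the same well before compound.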
# Sequence of human ether-à-go-go-related gene (hERG) potassium channel (Q12809 whole entry, looked up): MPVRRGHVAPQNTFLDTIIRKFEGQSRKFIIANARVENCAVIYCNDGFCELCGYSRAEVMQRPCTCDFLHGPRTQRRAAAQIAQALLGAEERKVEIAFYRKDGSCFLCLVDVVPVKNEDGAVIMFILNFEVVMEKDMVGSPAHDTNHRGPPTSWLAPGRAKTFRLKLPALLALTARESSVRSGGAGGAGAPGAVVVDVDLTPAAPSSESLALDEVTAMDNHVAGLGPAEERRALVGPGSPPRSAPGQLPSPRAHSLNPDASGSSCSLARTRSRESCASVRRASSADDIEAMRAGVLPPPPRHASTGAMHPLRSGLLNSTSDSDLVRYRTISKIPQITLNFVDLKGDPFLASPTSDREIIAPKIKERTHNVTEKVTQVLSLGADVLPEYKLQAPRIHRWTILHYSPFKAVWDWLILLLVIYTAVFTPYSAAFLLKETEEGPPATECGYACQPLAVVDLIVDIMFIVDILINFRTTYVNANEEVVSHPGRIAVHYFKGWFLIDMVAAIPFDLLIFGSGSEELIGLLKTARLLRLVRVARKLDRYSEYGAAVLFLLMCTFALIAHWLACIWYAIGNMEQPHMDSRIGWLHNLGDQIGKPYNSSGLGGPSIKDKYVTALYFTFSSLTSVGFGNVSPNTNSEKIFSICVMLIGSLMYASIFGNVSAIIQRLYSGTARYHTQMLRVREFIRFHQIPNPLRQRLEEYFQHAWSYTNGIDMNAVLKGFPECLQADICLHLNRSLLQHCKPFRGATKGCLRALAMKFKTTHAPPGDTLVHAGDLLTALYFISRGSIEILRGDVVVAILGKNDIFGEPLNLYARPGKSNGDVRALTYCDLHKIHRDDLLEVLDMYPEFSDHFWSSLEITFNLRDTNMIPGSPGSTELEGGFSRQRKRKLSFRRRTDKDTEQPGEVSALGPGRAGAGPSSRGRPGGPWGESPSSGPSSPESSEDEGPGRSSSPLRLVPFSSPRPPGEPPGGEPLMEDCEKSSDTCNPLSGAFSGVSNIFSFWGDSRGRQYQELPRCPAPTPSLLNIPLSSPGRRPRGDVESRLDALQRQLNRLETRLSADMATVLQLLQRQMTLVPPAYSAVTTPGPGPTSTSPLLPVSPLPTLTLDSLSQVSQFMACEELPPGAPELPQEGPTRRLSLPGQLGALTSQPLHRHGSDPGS
row,SMILES,"hERG current change (%, negative = inhibition) at 10uM [%]"
1,CC(=O)c1cccc(NC(=O)CSc2nc(=O)n(CCN3CCOCC3)c3c2CCCC3)c1,-11.2
2,CCN(CC)CCCOc1ccc(C)cc1Br,-69
3,O=C(CN1CCN(c2ccc(F)cc2)CC1)N1CCOCC1,12.9
4,Clc1ccc(CNCCc2ccc3c(c2)OCO3)cc1.O=C(O)C(=O)O,-56.1
5,CC1(C)Cc2c(c(N3CCOCC3)nc3sc4c(NN)ncnc4c23)CS1,-5.43
6,O=C(Nc1c2c(nn1-c1ccc(F)cc1)CS(=O)C2)c1ccc(S(=O)(=O)N2CCOCC2)cc1 (stereo not shown),21.9
7,O=[N+]([O-])c1ccc(C(=S)N2CCN(Cc3ccccc3)CC2)cc1,-57.6
8,C=CCSc1nccc(-c2nn(-c3ccc(C)cc3)ccc2=O)n1,-8.82
9,COc1cccc(CNS(=O)(=O)c2c(C(=O)N3CCCCC3)c(C)n(C)c2C)c1,9.63
10,COc1ccc(/C=C/C(=O)OCC(=O)Nc2cc(C(N)=O)cc(C(N)=O)c2)cc1,18.2
11,CN(C)CCN(Cc1ccco1)S(=O)(=O)c1ccc(-c2ccc(=O)[nH]n2)s1,-64.4
12,CC(C)CNC(=O)/C(C#N)=C1\N=C(NC(=O)c2ccco2)c2ccccc21,-60.4
13,O=C(NCc1c(O)ccc2ccccc12)c1ccccc1,12
14,O=C(CSc1nnc(-c2cccs2)o1)N1CCc2ccccc21,-10.5
15,CCOC(=O)C1(Cc2ccccc2Cl)CCN(Cc2csc(C(C)=O)c2)CC1,-12.3
16,CCOC(=O)c1c(-n2c(C)cc(/C=C3/C(=O)NC(=O)N(CC)C3=O)c2C)sc2c1CCCC2,2.36
17,Nn1c(SCc2cccc(F)c2)nnc1-c1cccnc1,9.33
18,C=CCn1c(COc2ccccc2)nnc1SC(C)C(=O)N/N=C/c1cc(Cl)ccc1O (stereo not shown),0.335
19,COc1cccc(-c2nn3c(-c4cccc(C)c4)nnc3s2)c1,17.5
20,S=C(Cc1ccc(Cl)cc1)N1CCOCC1,11.1
21,Nc1n[nH]c(-c2ccc([N+](=O)[O-])cc2[N+](=O)[O-])n1,15.4
22,COC(=O)c1ccc(CN2C(=O)c3ccccc3C2=O)cc1,8.01
23,O=C1C2C3C=CC(C3)C2C(=O)N1Nc1ccc([N+](=O)[O-])cc1[N+](=O)[O-] (stereo not shown),3.34
24,Cn1c(CN2CCCC2)nc2cc(NC(=O)c3ccco3)ccc21,7.42
25,CC(Oc1ccc2ccc(=O)oc2c1)C(=O)NCCCn1ccnc1 (stereo not shown),28.5
26,CCn1nnnc1-c1ccc(OC)c(S(=O)(=O)Nc2ccc(C)c(C)c2)c1,-2.9

row,SMILES,"hERG current change (%, negative = inhibition) at 10uM [%]"
1,CN(CC(=O)Nc1ccccc1C(F)(F)F)C(=O)c1ccc(-c2ccc(Cl)cc2)o1,-13.7
2,COc1cccc(NC(=O)N2CCCC2C(=O)NC2CC2)c1 (stereo not shown),3.61
3,COc1ccc(-c2noc(CN(Cc3nccn3C)C(C)C)n2)cc1,-6.99
4,O=C(CN1CCOc2ccccc21)NCc1cccs1,8.26
5,O=S(=O)(Cc1cccc(C(F)(F)F)c1)c1ncn[nH]1,17.9
6,CCOc1ccc(N=Cc2c(O)n(-c3ccc(C)c(C)c3)c(=O)[nH]c2=O)cc1,-1.8
7,c1ccc(-c2nc3nc4ccccc4nc3n2Cc2ccco2)cc1,-61.2
8,OCCC1CN(C2CSCCSC2)CCN1Cc1ccccc1 (stereo not shown),11.9
9,CSc1sc(C(=O)N2CCCCC2)c(-c2cccs2)c1C#N,-27.7
10,COc1ccc(S(=O)(=O)NNC(=O)c2sccc2-n2cccc2)cc1,2
11,Cc1ccc(S(=O)(=O)N2CCC(C(=O)Nc3ccccc3N3CCCCC3)CC2)cc1C,-9.46
12,CNC(=O)NC(=O)C(C)N1CCN(C/C=C/c2ccccc2)CC1 (stereo not shown),-63
13,COc1ccc(NS(=O)(=O)c2cccc(C(=O)NCc3ccco3)c2)cc1,-15.8
14,CC(C)(C)c1ccccc1OCCN1CCCC1,-24.1
15,COc1ccc2nc(C)cc(Nc3ccc(C(=O)O)cc3)c2c1,39.5
16,CCOC(=O)C1(CCCc2ccccc2)CCN(C(=O)Cc2nonc2C)CC1,-51.3
17,O=C(c1ccc(Oc2ccc([N+](=O)[O-])cc2Cl)cc1)N1CCCC1,-32.2
18,COc1ccc(-n2nc([N+](=O)[O-])c(=NC3CCN(Cc4ccccc4)CC3)n2O)cc1,-39.8
19,O=C(c1cc(-c2ccc(O)cc2)on1)N1CCN(c2ccc(F)cc2)CC1,-23.6
20,Cc1ccc(C(=O)CCC(=O)N2CCN(c3ccc(F)cc3)CC2)cc1,-10.1
21,CN(C)CCCN(C(=O)c1ccc(S(=O)(=O)N2CCCCCC2)cc1)c1nc2ccc(F)cc2s1.Cl,-73.1
22,COc1ccc(CC2(CCc3ccncc3)C(=O)NC(=O)NC2=O)cc1,22.5
23,COc1ccccc1NC(=O)Nc1cnccn1,-1.51
24,O=C(NC(=S)NCCc1ccccn1)c1ccco1,17.4
25,O=C(COc1ccc(-n2cnnn2)cc1)Nc1ccccc1OC(F)F,4.44
26,COC(=O)c1ccnc(/C=N/O)c1,10.7
